In the supplement of paper PMC6992640:
± gives the standard deviation of the averaged measurements.

Legend:
Assay in all cases: cell viability (% of vehicle); higher = less cytotoxic
Conditions in all cases: 10 µM; 72 h
[1] = test system: HCI01 (cells of a triple-negative basal-like breast cancer xenograft)
[2] = test system: HCI03 (cells of an ER-positive luminal breast cancer xenograft)
[3] = test system: HCI09 (cells of a triple-negative luminal androgen receptor type breast cancer xenograft)
[4] = test system: HCI11 (cells of an ER-positive luminal breast cancer xenograft)
[5] = test system: HCI13 (cells of an ER-positive luminal breast cancer xenograft)
[6] = test system: HCI16 (cells of a triple-negative basal-like breast cancer xenograft)
[7] = test system: UCD52 (cells of a triple-negative basal-like breast cancer xenograft)
[8] = test system: WHIM2 (cells of a triple-negative basal-like breast cancer xenograft)
[9] = test system: WHIM30 (cells of a triple-negative basal-like breast cancer xenograft)
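Further: PDX cells carrying CMV promoter-driven luciferase, viability read as total photon flux per second by IVIS imaging following D-luciferin, vehicle control 0.1% DMSO.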

| SMILES | cell viability [1] | cell viability [2] | cell viability [3] | cell viability [4] | cell viability [5] | cell viability [6] | cell viability [7] | cell viability [8] | cell viability [9] |
| --- | --- | --- | --- | --- | --- | --- | --- | --- | --- |
| CC(C)OC(=O)[C@H](C)N[P@](=O)(CO[C@H](C)Cn1cnc2c(N)ncnc21)Oc1ccccc1 | 97.2 ± 1.3 | 109 | 87.9 ± 11 | 112 | 65.7 ± 8 | 183 | 103.7 ± 0.83 | 117.1 ± 0.62 | 144 ± 8.2 |
| O.O=P1(N(CCCl)CCCl)NCCCO1 (centres undefined) [Cyclophosphamide monohydrate] | 133 ± 17 | 147 | 90.3 ± 17 | 125 | 140 ± 5.4 | 125 | 98.5 ± 2.4 | 106 ± 2.2 | 130 ± 8.5 |
| CCN(C)C(=O)Oc1cccc(C(C)N(C)C)c1.O=C(O)C(O)C(O)C(=O)O (centres undefined) [Rivastigmine Tartrate] | 115.8 ± 0.12 | 116 | 127 ± 62 | 119 | 133 ± 51 | 151 | 111 ± 15 | 91.8 ± 31 | 131 ± 13 |
| Cn1cc(C2=C(c3cn(C4CCN(Cc5ccccn5)CC4)c4ccccc34)C(=O)NC2=O)c2ccccc21 | 94 ± 30 | 95.8 | 72.7 ± 44 | 82.3 | 72.1 ± 9.6 | 99.5 | 49 ± 7.5 | 107 ± 18 | 119 ± 5.6 |
| CC(=Cc1csc(C)n1)C1CC2OC2(C)CCCC(C)C(O)C(C)C(=O)C(C)(C)C(O)CC(=O)O1 (centres undefined) [Epothilone B (EPO906, Patupilone)] | 154 ± 16 | 119 | 91.4 ± 4.8 | 99.2 | 111 ± 2.6 |  | 78.2 ± 9.1 | 75.9 ± 13 | 137 ± 13 |
| CN(C)C1C(=O)C(C(N)=O)=C(O)C2(O)C(=O)C3=C(O)c4c(O)cccc4C(C)(O)C3C(O)C12.O.O (centres undefined) [Oxytetracycline Dihydrate] | 81.3 ± 15 | 129 | 111 ± 22 | 83.1 | 123.2 ± 0.95 | 116 | 95.3 ± 1.7 | 72.2 ± 15 | 123.8 ± 0.32 |
| C#CC1(O)C=CC2C3CCC4=CC(=O)CCC4C3CCC21CC (centres undefined) [Gestodene] |  | 149 | 97.4 ± 20 | 122 | 179 ± 25 | 184 | 143.1 ± 1.4 | 106 ± 5 |  |
| Cc1cc(O)ccc1Cl [Chlorocresol] | 114 ± 41 | 120 | 88.6 ± 17 | 85.9 | 77.6 ± 8.4 | 107 | 87.1 ± 2.5 | 98.6 ± 25 | 91.9 ± 1.3 |
| CC12CC(=CO)C(=O)CC1CCC1C2CCC2(C)C1CCC2(C)O (centres undefined) [Oxymetholone] | 114 ± 30 | 97.8 | 85 ± 38 | 86.7 | 54.8 ± 5.8 | 124 | 80.6 ± 3.8 | 90.9 ± 26 | 135 ± 1.9 |
| Cc1cccc(C(C)c2cnc[nH]2)c1C.Cl (centres undefined) [Medetomidine HCl] | 108 ± 7.7 | 102 | 93.2 ± 21 | 103 | 100.9 ± 1 | 95.4 | 87.4 ± 2.9 | 89.3 ± 22 | 113 ± 5.8 |
| Cl.NCC(O)c1ccc(O)cc1 (racemic) [(+,-)-Octopamine HCl] | 101 ± 10 | 119 | 93 ± 10 | 98.3 |  | 120 | 91.1 ± 16 | 87.9 ± 7.5 | 149.4 ± 0.28 |
| C=CCC1(O)CCC2C3CCC4=CC(=O)CCC4=C3C=CC21C (centres undefined) [Altrenogest] | 172 ± 56 | 125 | 65.5 ± 13 | 78.7 | 137 ± 7.6 | 150 | 83.1 ± 6.5 | 107 ± 12 | 141 ± 8.9 |
| Br.CN1C2CC(OC(=O)C(CO)c3ccccc3)CC1C1OC12 (centres undefined) [Scopolamine hydrobromide] | 108 ± 3.9 | 120 | 91.5 ± 17 | 104 | 83.67 ± 0.26 | 127 | 90.98 ± 0.47 | 122 ± 1.4 | 133.3 ± 1.1 |
| C[N+]1(C)[C@@H]2C[C@@H](OC(=O)C(CO)c3ccccc3)C[C@H]1[C@@H]1O[C@@H]12.[Br-] (some centres undefined) [Methscopolamine] | 106 ± 8.5 | 128 | 107 ± 9.7 | 93.2 |  | 97.9 | 80.6 ± 12 | 87.7 ± 8 | 138.9 ± 0.7 |
| CCOC(=O)c1cncn1C(C)c1ccccc1.Cl (centres undefined) [Etomidate hydrochloride] | 137 ± 30 | 155 | 125 ± 37 | 117 |  | 117 | 97.3 ± 9.7 | 145 ± 30 | 76.4 ± 5.3 |
